Experimental data: PubChem BioAssay AID1745845 (National Center for Advancing Translational Sciences (NCATS), 2022)
In all, about 360,000 compounds went through this assay and about 2,600 (0.72%) were called active. Inconclusive results (about 5%) are left out. What follows is part of a selection rich in actives, with near analogues and random picks from the rest. Unmarked numbers belong to inactive results. Calls follow the shape of the dose curve; as a rule, active = well fitted inhibition curve with a large enough effect; inconclusive = small, poorly fitted or top-dose-only effect; inactive = no such curve, though single readings can be large or run the other way.

Assay: Primary qHTS for Inhibitors of ATXN expression; also: nearly all actives have a fitted effect of over 55% in size
Settings: HEK-293 ATXN2-luciferase reporter, luminescence, 24 h; series mostly up to 57 µM; activity change, negative = inhibition: at the top concentration
Text: University of Utah School of Medicine, Salt Lake City, Utah
Spinocerebellar ataxia type 2 (SCA2) is a multisystem neurodegenerative disease caused by a dominantly acting mutation leading to expansion of a polyQ domain in the ataxin-2 protein (ATXN2). SCA2 patients develop progressive ataxia and later lose function in other neuronal systems. Prominent parkinsonian signs develop in some patients. Like many neurodegenerative disorders, no symptomatic or disease-modifying treatments are known.
The primary objective of the proposed research is to identify compounds inhibiting ATXN2 expression and to test them for efficacy in SCA2 mouse models. We have developed a cell-based assay paired with an in vivo mouse model using identical luciferase expression constructs. This approach takes advantage of an ATXN2-luciferase transgene, with the luciferase gene flanked by the upstream and downstream portions of the ATXN2 gene. Here we describe a 5-7 dose quantitative high thoroughput screen (qHTS) for compounds lowering ATXN2 expression. We screened the NIH Molecular Libraries Small Molecule Repository (MLSMR) and NCGC's mechanistically annotated (MIPE) and drug repurposing (NPC) collections of compounds for lowering expression of an ATXN2-luciferase reporter in HEK-293 cells. The assay is a multiplexed cell viability assay to ensure target reduction in the absence of cytotoxicity. Secondary qHTS assays included a CMV-luciferase reporter expressed in HEK-293 cells as well as a biochemical assay using recombinant luciferase to detect inhibitors of the reporter enzyme. Compounds that inhibit ATXN2 expression but is not cytotoxic were selected for confirmatory and secondary screens.
PROTOCOL TABLE (as described by Inglese J, Shamu CE and Guy RK. 2007)
SEQUENCE No. (e.g., 1, 2, 3, etc.); […] (e.g., Cells, Incubation, Reagent, etc.); VALUE; DESCRIPTION.
1; Cells; 4 uL; white, solid bottom, 1536-well Greiner assay plate.
2; Incubation; 2 hr; 37 degree C in 5% humidified CO2.
3; Compounds; 23 nL; Kalypsis pintool (Wako USA) equipped with a 1536-well pin head.
4; Incubation; 24 hr; 37 degree C in 5% humidified CO2.
5; Reagent; 1 uL; Gly-Phe-7-Amino-4-trifluoromethylcoumarin.
6; Incubation; 30 min; 37 degree C in 5% humidified CO2.
7; Detection; Fluorescence; ViewLux plate reader (PerkinElmer).
8; Reagent; 3 uL; SteadyGlo luciferase solution (Promega).
9; Incubation; 5 min; room temperature.
10; Detection; Luminescence; ViewLux plate reader (PerkinElmer).
NOTES (numbers refer to Sequence numbers above)
1. S2 cells expressing ATXN2-luciferase reporter were suspended in phenol-red free DMEM and dispensed in assay plates using a Multidrop Combi dispenser (Thermo Fisher Scientific).
2. Assay plates were incubated. Evaporation was prevented by covering assay plates with metal lids containing holes to allow gas diffusion.
3. Compounds were added in a dose response manner with the final concentrations of 57, 11.4, 2.28, 0.46, 0.091, 0.018, 0.0037 uM. Vehicle-only plates, with DMSO being pin-transferred to columns 5-48, were inserted uniformly at the beginning and the end of each library to monitor and record any shifts in assay performance.
5. 125 uM Gly-Phe-7-Amino-4-trifluoromethylcoumarin (MP Biomedicals) working concentration was used at a final concentration of 25 uM.
7. To assess cell viability; the assay plates were read using the ViewLux high-throughput CCD imager (PerkinElmer), wherein single end-point fluorescence measurement was acquired (excitation 405/10; emission 540/25 nm).
8. Detection reagent SteadyGlo Luciferase (Promega) was added to the assay plate.
10. Luminescence is then measured on the ViewLux imager equipped with a clear emission filter using a 2 sec exposure. All screening operations were performed on a fully integrated robotic system (Kalypsys) containing one RX-130 and two RX-90 anthropomorphic robotic arms (Staubli).
[…]
% is scaled to controls: 0 for no effect and ±100 for the full control effect; potency is read from the fitted curve at half-maximal effect.

Row | Structure (SMILES) | Potency | activity change, negative = inhibition
1 | COc1ccc(NC(=O)C(=O)NCc2ccco2)cc1 | – | 26.5%
2 | Cc1cc(Nc2ccc(Br)cc2)nc2ccccc12 | – | -28.1%
3 | CC(C)(C)CC(C)(C)NCC(O)COCCOc1ccc(Br)cc1 (centres undefined) | 22.4 µM (active) | –
4 | CCOC(=O)Cn1c(=O)n(-c2ccccc2OC)c2nc(-c3cccc(F)c3)nc(C(N)=O)c21 | – | -23.1%
5 | Clc1cccc(-n2ncc3c(NCCc4ccccc4)ncnc32)c1 | – | 8.97%
6 | Cc1ccnc(NC(=O)C2CCN(S(=O)(=O)c3c(C)c(C)cc(C)c3C)CC2)c1 | 7.94 µM (active) | –
7 | Cc1ccc(C)c(N2CCN(C(=O)CCCn3c(=O)c4cccn4c4cccnc43)CC2)c1 | – | -30.8%
8 | O=C(Nc1nc2ccc([N+](=O)[O-])cc2s1)c1ccc(S(=O)(=O)N2CCCc3ccccc32)cc1 | 13.4 µM (active) | –
9 | NC(=O)C(=O)N/N=C/c1ccc([N+](=O)[O-])o1 | – | -10.7%
10 | Cc1ccc(-n2c(SCC(=O)N/N=C/C=C/c3ccccc3[N+](=O)[O-])nc3ccccc3c2=O)cc1 | – | -2.09%
11 | Fc1ccc(-n2ncc3c(Nc4ccc(Oc5ccccc5)cc4)ncnc32)cc1 | – | 17.8%
12 | N#Cc1ccccc1Cn1cnc2nc3c(cc2c1=O)CCCC3 | – | 15.7%
13 | CC1CCCN(C(=O)CN2C(=O)c3ccccc3S2(=O)=O)C1 (centres undefined) | – | 2.01%
14 | CN(C)CCN(C(=O)C1CCCCC1)c1nc2cc3c(cc2s1)OCO3 | – | -25.9%
15 | CCC(=O)N1CCc2cc(S(=O)(=O)NCCC(=O)Nc3cccc(C)c3C)ccc21 | – | 10.8%
16 | O=C(COc1ccc(Cl)cc1Cl)N/N=C/c1ccccn1 | – | -9.91%
17 | COc1ccc(Cc2nnc(SC)[nH]c2=O)cc1 | – | -0.583%
18 | CCOC(=O)/C(=C\c1ccc([N+](=O)[O-])cc1)C(=O)c1cc(C(C)=O)c(Nc2ccccc2)s1 | 8.91 µM (active) | –
19 | CCCn1c2ccccc2c2cnn(CC(=O)NCCCN3CCCCC3CC)c(=O)c21 (centres undefined) | – | -19.6%
20 | Cc1onc(C(=O)NCc2ccc(F)cc2)c1[N+](=O)[O-] | – | -8.25%
21 | CC1(C)OC[C@@H](COC(=O)CCc2ccc(OC[C@@H](O)CNCCNC(=O)N3CCOCC3)cc2)O1 | – | 1.02%
22 | CC(=O)c1cccc(NC(=O)c2nc(-c3ccccc3)n(-c3cccc(C)c3)n2)c1 | – | -32.6%
23 | COc1cc(C(=O)OC(C)C(=O)NCC2CCCCC2)cc(NC(=O)c2ccco2)c1OC (centres undefined) | 25.1 µM (active) | –
24 | S=C(NCCCc1cnc[nH]1)NCCCN(Cc1ccc(Cl)c(Cl)c1)c1ccc(Br)cn1 | 15.8 µM (active) | –
25 | O=C(N/N=C\c1ccc(Br)cc1)c1ccc(Cn2cccn2)o1 | – | 33.9%

Row | Structure (SMILES) | Potency | activity change, negative = inhibition
26 | CCc1ccc(CNC(=O)C2CCN(c3nnc(C)c4c(C)n(-c5ccc(C)cc5)nc34)CC2)cc1 | 31.6 µM (active) | –
27 | Cc1nc(Nc2ccccc2C)c2cnn(C)c2n1 | – | -6.74%
28 | Cc1cc(Br)ccc1NC(=O)Cn1cnc2sc(C)c(S(=O)(=O)N3CCN(C)CC3)c2c1=O | – | 12.6%
29 | Cc1cc(C)n(-c2c(F)c(F)c(COC(=O)c3ccccc3)c(F)c2F)n1 | – | 5.42%
30 | O=C(NC(=O)c1ccccc1)Nc1ccccc1O | – | -7.29%
31 | CCOc1cc2[nH]c(=O)n(Cc3ccc(C(=O)NCCN(CC)CC)cc3)c(=O)c2cc1OCC | – | -1.01%
32 | COc1cccc(NC(=O)c2csnn2)c1 | – | 20.7%
33 | COc1ccc(-c2cc(-c3ccccc3)nc3c2COc2ccc(Cl)cc2-3)cc1 | – | 0.0064%
34 | CCc1ccc(OC2(C)CCN(CCOc3ccc(C)cc3)C2)cc1 (centres undefined) | – | -24.5%
35 | COC(=O)c1c(NC(=O)CCCOc2ccccc2)sc2c1CCC(C)C2 (centres undefined) | – | 1.43%
36 | COc1ccc(CC(N)c2csc(NC(=O)Cc3ccccc3)n2)cc1 (centres undefined) | – | 0%
37 | O=C(O)CSc1c2c(nc3cc(C(=O)Nc4cccc(C(F)(F)F)c4)ccc13)CCCC2 | – | 1.19%
38 | Cc1cc(-n2nc(C)cc2C)n2ncc(-c3ccccc3)c2n1 | – | 22.1%
39 | CCc1cc2c(-c3ccccc3)cc(=O)oc2c2c1OCN(Cc1ccc(C)cc1)C2 | – | 10.3%
40 | CSc1ccccc1NC(=O)CCS(=O)(=O)c1nc(-c2cccs2)cc(C(F)(F)F)n1 | – | 11.6%
41 | Cc1ccc(C)c(N2CCN(C(=O)C3CCC(CNS(=O)(=O)c4cccs4)CC3)CC2)c1 (centres undefined) | – | -3.18%
42 | CC1(C)OC(=O)C2=C(C[C@@H](C3CCCCC3)O[C@@H]2c2ccc(Cl)cc2)O1 | – | -15.8%
43 | Cc1ccccc1-c1nc(SCC(=O)N(C)c2ccccc2)c2c(=O)n(C)c(=O)n(C)c2n1 | – | 6%
44 | CC(OC(=O)c1ccc(Cl)cc1O)C(=O)NCCC1=CCCCC1 (centres undefined) | – | 5.4%
45 | COC(=O)c1c(NC(=O)C(C)Oc2ccc(Cl)c(C)c2)sc(C)c1C (centres undefined) | – | 5.21%
46 | CN(C)CCNC(=O)c1ccc(Cl)c2cc3ccccc3nc12 | 8.91 µM (active) | –
47 | C[C@@H]1C[C@@H]2O[C@H]2/C=C\C=C\C(=O)Cc2c(Cl)c(O)cc(O)c2C(=O)O1 | 4.74 µM (active) | –
48 | CCC(C)Cn1c(O)cc2nn(-c3nc4ccccc4s3)c(=O)c-2c1C (centres undefined) | 14.1 µM (active) | –
49 | Cc1ccc(-n2c(SCC(=O)Nc3cccc(F)c3)nc3c(oc4ccccc43)c2=O)cc1C | – | 14.2%
